According to PubChem BioAssay AID1233 (SRMLSC, 2008):
Potency and affinity values are given separately. Activity calls are given as the source filed them.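 How the source made its calls: active means a dose-response curve fit returns a half-maximal inhibitory concentration, extrapolated values included; inactive means the fit returns no such concentration.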

target: HMG-CoA reductase [Enterococcus faecalis] (UniProt Q9FD70); assay: inhibitors of E. faecalis class II HMGR, confirmation, biochemical, Enterococcus faecalis (AID 1233); settings: purified E. faecalis HMGR, NADPH absorbance 340 nm kinetics; series mostly up to 100 µM

outcome, inactive:
COC(=O)CC1COc2ccccc2N1C(=O)c1ccc(Br)cc1 (configuration not stated), Cc1ccc(S(=O)(=O)NCCCCCC(=O)N(C)C)cc1, COc1ccc2ccc(=O)oc2c1, COc1ccc(/C=C/C(=O)NCCNC(=O)c2ccccc2)cc1OC, Cc1ccccc1NC(=O)Cn1nnc(S(=O)(=O)c2ccc(C(C)(C)C)cc2)c1N, NC1=NC(=O)S/C1=C\c1ccc(F)cc1, Cc1ccccc1NC(=O)Cn1c(CCC(=O)O)ccc1-c1cccs1, Cc1ccc(C(C(=O)NC(C)(C)C)N(Cc2ccc3c(c2)OCO3)C(=O)c2ccc(CN3CCOCC3)o2)o1 (configuration not stated), CCNC(=O)NC(=O)C(C)OC(=O)c1ccc(-n2nc(SC)sc2=S)cc1 (configuration not stated), O=C(NC(=S)N(CC1CCC1)CC1CCCO1)c1cccc([N+](=O)[O-])c1 (configuration not stated), CCOC(=O)c1sc(NC(=O)CSc2n[nH]c(CC)n2)nc1C, Cn1nc([N+](=O)[O-])nc1Sc1nnnn1-c1ccc(C(=O)O)cc1, Cc1ccc(-c2nc3cccnc3s2)cc1NS(=O)(=O)c1ccc2c(c1)CCCC2, COc1ccccc1N1CCN(CC(=O)c2c(N)n(C)c(=O)n(C)c2=O)CC1, O=C(Nc1ccc(N2CCOCC2)c(Cl)c1)c1ccc([N+](=O)[O-])o1, O=S(=O)(NCC1CCCO1)c1ccc2c(c1)OCCO2 (configuration not stated), C=CCNC(=O)C(=O)NN=C1CCN(C)CC1, COC(=O)c1cc(NC(=O)CSc2nnc(N)s2)ccc1Cl, COCCOC(=O)c1c(NC(=O)CN2CCOCC2)sc(C(N)=O)c1C, Cc1cc(=O)[nH]c(SCCOc2ccc3c(c2)CCC3)n1, CC(C)NC(=O)c1ccccc1NC(=O)C(C)Oc1ccccc1 (configuration not stated), OCCC1CN(Cc2cccs2)CCN1Cc1ccccc1 (configuration not stated), Cc1cc2cccc(C)c2nc1SCC(=O)NNC(=O)c1ccco1, CC1SC(c2ccc(Cl)cc2)NC1=O (configuration not stated), CC(=O)NCCn1c(SCc2cc(=O)n3cc(Cl)ccc3n2)nc2ccccc2c1=O, O=C(N/N=C/C(Cl)=C/c1ccccc1)c1cnccn1, COc1ccc(CSc2nnnn2C)cc1[N+](=O)[O-], Cc1c(NC(=O)CN2C(=O)c3ccccc3S2(=O)=O)c(=O)n(-c2ccccc2)n1C, CC1(C)CNC(=O)c2sc(NC(=O)c3ccccc3)nc2C1, COC(=O)Cc1cc(=O)n2[nH]cnc2n1, Cc1cc(Nc2cccc([N+](=O)[O-])c2)c2ccccc2n1, Cc1cc(C(=O)NN=C2CCCCC2)c2ccccc2n1, CC1CN(Cc2cnc(Cl)s2)CC(C)O1 (configuration not stated), COC(=O)C1=C(C)Nc2c(c(=O)n(C)c(=O)n2C)C1c1cccnc1 (configuration not stated), Cc1ccc(NC(=S)NC(=O)CC2CC(C)(C)OC2=O)cc1 (configuration not stated), COc1ccc(-c2c(N)n[nH]c2C)cc1OC, OC(COc1ccc(Cl)cc1)CN1CCCCC1 (configuration not stated)
